In PubChem BioAssay (NCI):
This is part of a sample that, as a whole, favours compounds with a hit. Of some 79,000 tested, about 15% had one in any assay. The source made the active and inactive calls. Cut-off read from the data, not from the text of the source: active = growth inhibition above about 70%; inactive = the rest.

What was measured:
[1] = NCI Yeast Anticancer Drug Screen. Data for the rad50 strain (AID 155);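 note: 0% = growth of vehicle-only cultures of the same strain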; details: S. cerevisiae rad50 strain growth inhibition, hits give high values; at 50.0 µM unless noted
How it was run: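 Yeast carrying a defined DNA repair defect were exposed to test compounds, and growth was compared with vehicle-treated controls to give percent inhibition.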

[2] = NCI Yeast Anticancer Drug Screen. Data for the mec2-1 strain (AID 157); details: S. cerevisiae mec2-1 strain, hits give high values; at 50.0 µM unless noted
How it was run: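 Compounds were applied to mec2-1 yeast cells. Their growth was then compared with that of vehicle-treated cultures to give growth inhibition.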

[3] = NCI Yeast Anticancer Drug Screen. Data for the sgs1 mgt1 strain (AID 161);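 note: 0% = growth of cultures given vehicle only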; details: S. cerevisiae sgs1 mgt1 strain, hits give high values; at 50.0 µM unless noted
How it was run: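 This yeast growth screen uses a strain with defined DNA-repair lesions; compound-treated growth is compared with vehicle-treated growth.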

[4] = NCI Yeast Anticancer Drug Screen. Data for the cln2 rad14 strain (AID 165);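 note: 0% = growth equal to vehicle treated cultures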; details: S. cerevisiae cln2 rad14 strain, hits give high values; at 50.0 µM unless noted
How it was run: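 Strain: cln2 rad14 yeast, altered in cell cycle control and DNA damage repair. Read-out: growth inhibition vs vehicle.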

[5] = NCI Yeast Anticancer Drug Screen. Data for the bub3 strain (AID 167); details: S. cerevisiae bub3 mutant strain, hits give high values; at 50.0 µM unless noted
How it was run: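 Compounds were applied to a genetically altered yeast strain carrying a cell-cycle control defect. Growth inhibition was scored against vehicle-treated controls.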

[6] = NCI Yeast Anticancer Drug Screen. Data for the mlh1 rad18 strain (AID 175); details: S. cerevisiae mlh1 rad18 strain growth inhibition, hits give high values; at 50.0 µM unless noted
How it was run: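 A repair-deficient yeast strain is exposed to test compound, and growth is scored relative to vehicle-treated controls.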

Measured: growth inhibition

O=C1c2ccccc2C(=O)c2cc3nc4c5ccccc5c5ccccc5c4nc3cc21
inactive: [1] -35% | [2] -21.2% | [3] -27.2% | [4] -37.6% | [5] 3.35% | [6] -13.6%

FC(F)(F)C1CCCCC1[Si](C1CCCCC1C(F)(F)F)C1CCCCC1C(F)(F)F (stereo not given)
inactive: [1] 32.8% | [2] -11.2% | [3] 13.7% | [4] 10.5% | [5] -5.55% | [6] 5.7%

COc1c2c(cc3c1C(=O)c1c(O)cccc1C3=O)CC(O)CC2 (stereo not given)
inactive: [1] -14.7% | [2] -33.2% | [3] -13.4% | [4] -10.5% | [5] 2.8% | [6] -22.9%

CCOC(=O)c1cnc2c(cnn2CC)c1NCC(C)C
active: [5] 85.9%
inactive: [1] -3.15% | [2] 21.8% | [3] 18.6% | [4] 3.15% | [6] 3.35%

Cc1nnc(-n2cccc2)s1
inactive: [1] 0.8% | [2] -18.9% | [3] -5.3% | [4] -3.55% | [5] -4.1% | [6] 3.25%

CC(=O)Oc1c(I)cc(Cc2nc(C)oc2C)cc1I
inactive: [1] -41.1% | [2] -1.15% | [3] 6.5% | [4] 1% | [5] 6.8% | [6] -4.8%

CCCC1([N+]2(C)CCCC2)CS(=O)C1CC (stereo not given)
inactive: [1] -3.8% | [2] 8.45% | [3] -3% | [4] -4.8% | [5] 5.8% | [6] -13.3%

CC(O)C(=O)N(CCO)c1ccccc1 (stereo not given)
inactive: [1] 13.4% | [2] 1.2% | [3] -5.5% | [4] 3.25% | [5] 2.2% | [6] -21.4%

ON=C1CCC(c2ccccc2)CC1 (stereo not given)
inactive: [1] -21.3% | [2] -24% | [3] 13.8% | [4] -24.2% | [5] 2.85% | [6] -9.6%

Cc1ccc([N+](=O)[O-])cc1N1C(=O)c2ccccc2C1=O
inactive: [1] 14.5% | [2] -13.6% | [3] 12.6% | [4] 8.2% | [5] 13.6% | [6] 13.2%

COC1OC(CO)C(O)C(O)C1OS(=O)(=O)c1ccc(C)cc1 (stereo not given)
inactive: [1] 5.7% | [2] -3% | [3] -10.1% | [4] 1.75% | [5] -1.85% | [6] -13.2%

Nc1c(N2CCOCC2)c(=O)nc2[nH]/c(=C\c3ccccc3)c(=O)n12
inactive: [1] 8.5% | [2] -20.7% | [3] 4.75% | [4] 22% | [5] 8% | [6] -46.8%

C=CCOC(=O)CC(=C)C(=O)O
inactive: [1] 18.9% | [2] 31% | [3] 15.8% | [4] -24.8% | [5] 6.2% | [6] 7.55%

CCCCNC(=O)/C(=C\c1ccc(OC)c(OC)c1)NC(=O)c1ccccc1
inactive: [1] -63.5% | [2] -55.3% | [3] -34.4% | [4] -1.75% | [5] -35% | [6] -21.6%

Nc1ncnc(N)c1NC(=O)c1cccnc1
inactive: [1] 8.7% | [2] -6% | [3] 7.65% | [4] -40% | [5] -2.05% | [6] 5.5%

CC1=Nc2ccccc2C12C(c1ccccc1)C(c1ccccc1)C(=O)N1c3ccccc3CC12 (stereo not given)
inactive: [1] -2.25% | [2] -16.4% | [3] -33.6% | [4] 20.1% | [5] -14.3% | [6] -1.65%

COC(=O)C(=O)C(C(=O)C=C(C)C)C(=O)C(=O)Nc1ccc(C)cc1C (stereo not given)
inactive: [1] -4.9% | [2] -17.5% | [3] -3.55% | [4] 11.2% | [5] -18.6% | [6] -29.6%

O=C(NCC1CC1)c1cccs1
inactive: [1] -41.4% | [2] -50.9% | [3] -18.9% | [4] -23.6% | [5] -21.6% | [6] -50.4%

CCN(CC)c1ccc2cc(C(=O)NCc3ccccc3)c(=N)oc2c1
inactive: [1] 9.7% | [2] 15.8% | [3] -15.8% | [4] 3.45% | [5] -38% | [6] 7.35%

COC(=O)CSSC(C)C
inactive: [1] -29.2% | [2] -15.3% | [3] -22.1% | [4] 5.1% | [5] 6.4% | [6] -59.1%

COc1ccc(C(=[N+]=[N-])c2ccc(OC)cc2)cc1
inactive: [1] -4.65% | [2] -6.85% | [3] 7.35% | [4] -48.2% | [5] -10.1% | [6] 4.75%

CCOC(=O)C1=C(O)c2ccccc2C(=O)C1=O
inactive: [1] 7.35% | [2] 3.8% | [3] 21.6% | [4] 11.3% | [5] 13.2% | [6] 8.95%

CNC(=O)N(CCCCC(NC(C)=O)C(=O)NCc1ccccc1)Cc1ccccc1 (stereo not given)
inactive: [1] -12.3% | [2] -23.2% | [3] -15.8% | [4] -12.4% | [5] -7.1% | [6] -12.8%

CC1=Nc2ccc([N+](=O)[O-])cc2C1(C)C
inactive: [1] -0.35% | [2] 5.1% | [3] -7.55% | [4] -2.15% | [5] -16.1% | [6] -5.45%

CC(C)(O)C#CC(C)(C)O
inactive: [1] 1.1% | [2] -7.7% | [3] -10.7% | [4] 0.25% | [5] 5.65% | [6] -11.7%

O=C1c2scc(-c3ccc(F)cc3)c2-n2cccc21
inactive: [1] 7.8% | [2] 12.5% | [3] 7.6% | [4] 3.7% | [5] 8.65% | [6] 24.1%

Cc1ccc(S(=O)(=O)NNC(=O)CCn2[nH]c(=O)c(Cl)c(Cl)c2=O)cc1
inactive: [1] -16.9% | [2] -9.65% | [3] -8.1% | [4] -38.1% | [5] -0.3% | [6] -12.1%

CC(C)=C(Nc1ccccc1)NC(C)C
inactive: [1] 47.4% | [2] -19.1% | [3] -28.4% | [4] -16.2% | [5] -40.6% | [6] -3.15%

CC(=O)CC(=O)Nc1nc2ccccc2s1
inactive: [1] -4.45% | [2] 2.65% | [3] 9.05% | [4] -13.2% | [5] -7.5% | [6] 15.2%

CCOC(=N)C1(O)CCCCC1
inactive: [1] -9.05% | [2] -6.75% | [3] -13.4% | [4] -5.1% | [5] -3.8% | [6] 23.6%

Nc1c(Cl)ncnc1Nc1ccc(CCO)cc1
inactive: [1] -3.6% | [2] -9.25% | [3] 22.6% | [4] -60.3% | [5] -4.4% | [6] -8.75%

CCOC(=O)/C(C#N)=C/c1ccc(C)cc1
inactive: [1] 10.4% | [2] 15.8% | [3] 11.2% | [4] 6.15% | [5] 22.3% | [6] 22.9%

C=CCN(N=O)C(=O)N(CCCCC(NC(C)=O)C(=O)NCc1ccccc1)Cc1ccccc1 (stereo not given)
inactive: [1] -0.95% | [2] -13.1% | [3] -21.4% | [4] -26.5% | [5] -22.3% | [6] -17.1%

O=C(Nc1ccc(Br)cc1)C(Br)C(Br)c1ccccc1 (stereo not given)
active: [1] 98% | [2] 97.7% | [3] 98.6% | [4] 96.7% | [5] 97.8% | [6] 97.9%

CN(C(=O)c1cccc([N+](=O)[O-])c1)C1CCCCC1
inactive: [1] 2.6% | [2] 34.5% | [3] 32.6% | [4] -4.7% | [5] 22.4% | [6] 14.2%

COC(=O)c1ccccc1OC
inactive: [1] 20.1% | [2] 15.8% | [3] -2.2% | [4] 6.75% | [5] -2.05% | [6] 3.1%

CC(=O)Sc1ccc2c(c1)-c1ccccc1C2=O
inactive: [1] 28.6% | [2] 27.2% | [3] 22.4% | [4] 8.25% | [5] 39.6% | [6] 16.9%

CC(Oc1ccc(OCC2CCCCC2)cc1)C(=O)N(CCO)CCO (stereo not given)
inactive: [1] 21.2% | [2] -19.9% | [3] 25.6% | [4] 11.9% | [5] -43.4% | [6] 6.65%

Cc1ccc2c(ccc3nc(N)nc(N)c32)c1
inactive: [1] -0.4% | [2] 11.5% | [3] -5.55% | [4] -42.9% | [5] -47.3% | [6] -2.65%

CC(C(=O)O)c1ccc(-c2ccccc2)cc1 (stereo not given)
inactive: [1] 10.6% | [2] 13.3% | [3] -1.85% | [4] -12.2% | [5] 1.4% | [6] 7.1%
